According to ChEMBL document CHEMBL4513216, “Probing the Open Global Health Chemical Diversity Library for Multistage-Active Starting Points for Next-Generation Antimalarials” (ACS Infect Dis, 2020):
In all, about 69,000 compounds went through this assay and about 8,600 (12%) showed an effect of 50% or more. The full list was thinned out, with strong results kept by preference.

Tested on: Plasmodium berghei
Assay: Screen against P. berghei liver stage (PbLuc), transformed with Luciferase, at 10uM
Format: functional, HepG2
Details: tested at 10 uM

Compound | INHIBITION [%]
CCc1cnc(CN(C)C2CCN(CC(=O)Nc3cc(C)on3)C2)o1 (stereo not drawn) | -32
CC(=O)N1CCC2(C=C(C(=O)NC3CC3)c3ccccc32)CC1 | -25.8
Cn1cnc2ccc(NC(=O)CC3CCN(C4CCCCC4)CC3)cc21 | 12.17
Cc1cc(C)n(CCC(=O)N2CCC(Nc3cccnn3)CC2)n1 | -16.75
N#Cc1ncn(CCS(=O)(=O)c2ccc(Br)cc2)n1 | 41.4
COc1ccc(S(=O)(=O)N2CCC(Cn3ccnc3)CC2)cc1 | 8.46
O=C1CSC(c2ccsc2)c2c(n(C3CCCC3)[nH]c2=O)N1 (stereo not drawn) | 63.3
C=C(C)Cn1nnc(C2(NC(=O)c3ccccc3)CCCC2)n1 | 71.2
Cn1ccnc1CN1CCC2(CC1)CCN(c1cncnc1)C2=O | 8.93
CC(NC(=O)c1cccs1)C(=O)NS(=O)(=O)c1cccc(C#N)c1 (stereo not drawn) | 49.9
CN1CCCC1CNC(=O)CCCOc1cccc(F)c1 (stereo not drawn) | 11.5975
Cc1cc2c(=O)n(CC(=O)N3CCn4cccc4C3C(C)C)cnc2s1 (stereo not drawn) | 3.4
O=S(=O)(C1CC1)N1CCC2(COCc3cnc(-c4cccnc4)nc32)C1 (stereo not drawn) | 32.1
Cc1cccc(-c2noc([C@@H]3C[C@@H](O)CN3CC3CCCCC3)n2)c1 | -27.5
Cc1cc(C)n(C2CCCN(C(=O)c3ccc4c(c3)COC4)C2)n1 (stereo not drawn) | 15.815
CC(Cn1cccn1)C(=O)N1CCC(Nc2cccnn2)CC1 (stereo not drawn) | 53.7
O=C(Nc1ccc(CCN2CCSCC2)cc1)NC1CC1 | 1.79
Cc1nn(C)c2c(N3CCSCC3)nc(C3CC3)nc12 | 22.6
CN(C)Cc1nn(C)c2c1CN(C(=O)c1ccc[nH]1)C2 | -4.02
CN(Cc1ccccn1)C1CCCN(c2cccnn2)C1 (stereo not drawn) | 7.12
Cc1oc(-c2nc(C#N)c(NCC(C)C)o2)cc1S(=O)(=O)N1CCCC1 | 22.6
CCc1n[nH]c(C2CN(C(=O)CCc3cscn3)CCO2)n1 (stereo not drawn) | 7.42
Cc1ccccc1N1CCN(C(=O)CCc2nncn2C)C(C)C1 (stereo not drawn) | 8.38

Compound | INHIBITION [%]
Cc1cc(C)n(C2CCCN(C(=O)c3ccc(N(C)C)nn3)C2)n1 (stereo not drawn) | 13.2
CCc1cnc(C)nc1NC1CC(=O)N(CC2CCCCC2)C1 (stereo not drawn) | -20.8
COc1ccc(CNC2CCc3ncnn3C2)cc1OCCCC#N (stereo not drawn) | 28.7
COCc1nc2cc(NCc3ncc[nH]3)ccc2o1 | -10.8
COc1cccc2cc(CNC(=O)N3CCC(N4CCCC4)C3)oc12 (stereo not drawn) | 54.4
COc1cccc(Cn2ncnc2CCC(C)N2CCN(C)CC2)c1 (stereo not drawn) | 72
CCN(CC(F)(F)F)C(=O)C1CCCN(Cc2cscn2)C1 (stereo not drawn) | -116
Cc1nc(CN2Cc3nccn3CC(COCC3CC3)C2)cs1 (stereo not drawn) | 41.2
COCCNC(=O)c1cc(C(C)C)nc(N2CCCC2)n1 | 16.8
NC(=O)Cn1ccnc1C1CCCN(Cc2ccccc2OC(F)F)C1 (stereo not drawn) | 46.4
COCc1ncn2c1CN(S(=O)(=O)c1cccc(F)c1)CC2 | -58.3
O=C(c1ccco1)N1CC[C@@H]2O[C@H](COCC3CCOCC3)CC[C@@H]21 | -4.99
CN(Cc1ccccc1)c1ncccc1CNC1CN2CCC1CC2 (stereo not drawn) | 62.6
Cn1cc(NC(=O)Nc2cccc3cccnc23)ccc1=O | 37.9
Cc1noc(C)c1CN1CCC(N(C)Cc2nnc(C3CC3)n2C)C1 (stereo not drawn) | 19.2
CN(C)C(=O)c1nn(C)c2c1CN(Cc1cccs1)C2 | -6.23
COCC(=O)N1CCC(Cc2nccnc2-c2c(C)n[nH]c2C)C1 (stereo not drawn) | 17.4
CN(CC(=O)Nc1cc(-c2cc(Cl)cc(Cl)c2)[nH]n1)S(C)(=O)=O | -51.9
CC(=O)NCC(=O)NCC1Cn2nnc(-c3cccc(F)c3)c2CO1 (stereo not drawn) | 27.6
O=C(CSc1nnc(N2CCOCC2)s1)NCc1cccs1 | -21.5
CN(C)c1cc(CNC(=O)c2cnccn2)ccn1 | -6.14
Cc1noc(C(C)C)c1C(=O)NCCC(=O)N1CCCCC1 | -18
CC(C)CN1CCC2(C=C(C(=O)NC3CC3)c3ccccc32)CC1 | 27.2

Compound | INHIBITION [%]
FC(F)(F)c1[nH]nc2c1CN(Cc1ccccc1)CC2 | 84.2
COCc1noc(CN2CCC3(CC2)[C@H](O)C[C@@H]3OC)n1 | 15.8
CC(NCC1CCN(CCO)CC1)c1cccc(Cl)c1 (stereo not drawn) | 40.4
Fc1cnc(NCC2Cn3nnc(-c4ccccc4)c3CO2)nc1 (stereo not drawn) | 50.9
COc1cccc(OCCn2c(C)c(C)oc2=O)c1 | 31.4
CCN1CCN(C(=O)c2[nH]c3ccccc3c2Cl)[C@H]2CS(=O)(=O)C[C@H]21 | -9.87
COCC1CC2(CCN(Cc3ccncc3)CC2)CN1C(C)C (stereo not drawn) | 12.6
CN1CC2(CCCCN2C(=O)c2ccsc2)CC1=O (stereo not drawn) | 35.8
COCC(NC(=O)c1ccc[nH]1)c1cccc(C(F)(F)F)c1 (stereo not drawn) | 51.3
Cn1cnc2c1CCN(CCS(=O)(=O)c1ccccc1)C2 | 24.4
c1ccc(-c2cc(CN3C[C@H]4CC[C@@H](C3)N(CC3CCC3)C4)on2)cc1 | 86.8
COC(=O)c1sccc1CN1CCN(C(=O)c2ccc(C)o2)CC1 | 30.9
CSc1ccc(CNC(=O)NCC(O)c2cccc(F)c2)cc1 (stereo not drawn) | 19.6
CNC(=O)[C@@]12CCO[C@@H]1CCN(S(=O)(=O)c1ccccc1C)C2 | 6.6
COCCN1CCCc2sc(C(=O)N3CCCN(C)CC3)nc21 | 5.36
CC(C)(C)n1ncc2c1CCCC2NCc1ccc2c(c1)OCCO2 (stereo not drawn) | 93.1
Cn1cc(CN2CC[C@@H]3[C@@H](CO[C@H]3CNC(=O)c3ccco3)C2)cn1 | -16.9
CC(C)c1cc(NCc2csc(C(C)C)n2)nc(N)n1 | 58
CN1CSC[C@H]1C(=O)N1CCC(Cc2ccccc2F)CC1 | -40.6
Cc1nnc([C@@]23CCO[C@@H]2CCN(Cc2nccs2)C3)o1 | 37.6
Cn1nccc1C(=O)N1CCC2(CC1)COC(COc1ccccn1)C2 (stereo not drawn) | 8.64
O=C(c1ccoc1)N(Cc1cccnc1)C1CC1 | 17.1
